Measurements from PubChem BioAssay (Tox21).
Values joined by “and” are separate entries in the source; they are usually repeats but may differ in a detail not shown here. Equal values may be shown once. Records with an inconclusive call do not appear. More than one record can exist for a structure, and the calls need not agree. Active and inactive are the calls of the source. Unless noted, the call rests on the fitted dose curve; in most records, active means well fitted curve in the direction sought with a large enough effect in the repeat runs; inconclusive means weak or mixed curves; inactive means no such curve, though single readings can be large; an effect the other way counts as inactive or inconclusive.

How the values were obtained:
[1] = biological target: Retinoic acid receptor RXR-alpha (Homo sapiens) (UniProt P19793); assay: qHTS assay to identify small molecule agonists of the RXR signaling pathway (AID 1159527; calls by dose curve; further: nearly all actives have a fitted effect of over 35% in size; further: potency means the concentration at half of the fitted maximal effect)
Method in brief: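 Compounds in DMSO were added to RXR-alpha-UAS-bla HEK 293T cells kept in 2% charcoal-stripped serum, and incubated 16 hr at 37 C with 5% CO2. Reporter signal came from a 2 hr B/G FRET substrate step.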

[2] = qHTS assay to identify small molecule agonists of the RXR signaling pathway - cell viability counter screen (AID 1159529);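 further: HEK 293T cells carrying an RXR-alpha UAS beta-lactamase reporter; series mostly up to about 77 µM; nearly all actives have a fitted effect of over 50% in size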
Method in brief: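 Counter screen: CellTiter-Glo luminescence. Cells: RXR-alpha-UAS-bla HEK 293T. Medium: 2% charcoal-stripped FBS. Treatment: 16 h, 37 C. Reagent incubation: 30 min, RT.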

[3] = qHTS assay to identify small molecule antagonists of the retinoid acid receptor (RAR) signaling pathway - cell viability counter screen (AID 1159551); further: nearly all actives have a fitted effect of over 35% in size
Method in brief: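 In this counter screen, the RARE-luciferase line C3RL4 was exposed for 6 h at 37 C and 5% CO2 to compounds with retinol at 1 uM final. Cellular ATP, read by luminescence, served as the viability measure.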

[4] = qHTS assay to identify small molecule antagonists of the retinoic acid receptor (RAR) signaling pathway (AID 1159552; further: nearly all actives have a fitted effect of over 50% in size)
Method in brief: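 Antagonism of retinol-induced RARE reporter activity was measured in C3RL4 cells. Exposure to compounds and 1 uM final retinol lasted 6 hr at 37 C, with luminescence as endpoint.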

[5] = qHTS assay to identify small molecule agonists of the retinoic acid receptor (RAR) signaling pathway (AID 1159553)
Method in brief: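 In this cell-based screen, 1,000 C3RL4 cells per well were cultured overnight, dosed with test chemicals in DMSO for 6 hr, and assessed for RARE luciferase luminescence.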

[6] = qHTS assay to identify small molecule antagonists of the estrogen related receptor (ERR) signaling pathway from Tox21 library - cell viability counter screen (AID 1224834); further: nearly all actives have a fitted effect of over 30% in size
Method in brief: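 Counter screen run in ERR cells (2,000 cells/well): cells pre-incubated 6 h, then treated with compounds for 17.5 h at 37 C. Fluorescence was read 30 min after CellTiter-Fluor addition.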

[7] = biological target: Luciferin 4-monooxygenase (Photinus pyralis) (UniProt P08659); assay: qHTS assay to identify small molecule inhibitors of firefly luciferase (AID 1224835); further: nearly all actives have a fitted effect of over 25% in size; further: potency means the concentration at half of the fitted maximal effect
Method in brief: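 Inhibition of purified Photinus luciferase is measured by luminescence. Substrate levels (D-luciferin, ATP) sit at their KM values. Each compound is tested in a concentration series.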

[8] = qHTS assay to identify small molecule agonists of the constitutive androstane receptor (CAR) signaling pathway - cell viability counter screen (AID 1224836); further: series mostly up to about 92 µM; nearly all actives have a fitted effect of over 45% in size
Method in brief: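 Double-stable HepG2 hepatoma cells (hCAR plus CYP2B6-2.2kb) are treated for 23 h at 37 C with test compounds in 15-point concentration series. PK11195 at 0.75 uM final is co-added. Cell viability is quantified by CellTiter-Fluor.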

[9] = qHTS assay to identify small molecule antagonists of the constitutive androstane receptor (CAR) signaling pathway - cell viability counter screen (AID 1224837); further: series mostly up to about 92 µM; nearly all actives have a fitted effect of over 45% in size
Method in brief: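 CITCO at 50 nM final was added alongside compounds (15 concentrations) to double-stable hCAR/CYP2B6-2.2kb HepG2 cells. Following 23 hr at 37 C, cell viability was quantified by CellTiter-Fluor fluorescence intensity.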

[10] = qHTS assay to identify small molecule antagonists of the estrogen related receptor signaling pathway with the pleiotropic PPARgamma coactivator (PGC) from Tox21 10K library - cell viability counter screen (AID 1224840; active means well fitted cell-killing curve with a large enough effect in the repeat runs, not every such curve was filed as active; further: nearly all actives have a fitted effect of over 40% in size)
Method in brief: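 Readout: fluorescence intensity from CellTiter-Fluor after 30 min at 37 C/5% CO2. Preceded by 17.5 h treatment of PGC/ERR cells with DMSO-dissolved compounds, added 6 h post-seeding.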

[11] = biological target: Nuclear receptor subfamily 1 group I member 3 (Homo sapiens) (UniProt Q14994); assay: qHTS assay to identify small molecule antagonists of the constitutive androstane receptor (CAR) signaling pathway (AID 1224838); further: nearly all actives have a fitted effect of over 40% in size
Method in brief: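 Inhibition of CITCO-driven (50 nM final) CYP2B6 reporter expression is measured in HepG2 cells stably carrying hCAR. Fifteen compound concentrations are applied for 24 h at 37 C, followed by luciferase luminescence.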

[12] = qHTS assay to identify small molecule antagonists of the estrogen related receptor signaling pathway with the pleiotropic PPARgamma coactivator (PGC) from Tox21 10K library (AID 1224841; call rule not given here; further: actives are mostly falling curves and most rising ones were filed inactive; nearly all actives have a fitted effect of over 50% in size; further: potency means the concentration at half of the fitted maximal effect)
Method in brief: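 One-Glo luminescence, measured after half an hour at room temperature, quantified reporter output of PGC/ERR cells. These had been plated at 2,000 per well, incubated 6 h, dosed with compounds in DMSO, then kept 18 h at 37 C.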

[13] = qHTS assay to identify small molecule agonists of the estrogen related receptor signaling pathway with the pleiotropic PPARgamma coactivator (PGC) from Tox21 10K library (AID 1224842); further: nearly all actives have a fitted effect of over 15% in size
Method in brief: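 Luminescence from One-Glo (30 min, room temperature) measured after PGC/ERR cells had 18 h at 37 C with pinned compound (23 nL in DMSO). Cells had been seeded at 2,000 per well and pre-incubated 6 h.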

[14] = biological target: Nuclear receptor subfamily 1 group I member 3 (Homo sapiens) (UniProt Q14994); assay: qHTS assay to identify small molecule agonists of the constitutive androstane receptor (CAR) signaling pathway (AID 1224839); further: series mostly up to about 92 µM; nearly all actives have a fitted effect of over 15% in size
Method in brief: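 Readout: firefly luciferase luminescence via ONE-Glo. System: HepG2 double-stable for hCAR and CYP2B6-2.2kb. Conditions: 15-point compound titration, PK11195 at 0.75 uM final, 24 h incubation.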

Measured: Potency

Luciferin 4-monooxygenase (Photinus pyralis), sequence (P08659 whole entry, looked up): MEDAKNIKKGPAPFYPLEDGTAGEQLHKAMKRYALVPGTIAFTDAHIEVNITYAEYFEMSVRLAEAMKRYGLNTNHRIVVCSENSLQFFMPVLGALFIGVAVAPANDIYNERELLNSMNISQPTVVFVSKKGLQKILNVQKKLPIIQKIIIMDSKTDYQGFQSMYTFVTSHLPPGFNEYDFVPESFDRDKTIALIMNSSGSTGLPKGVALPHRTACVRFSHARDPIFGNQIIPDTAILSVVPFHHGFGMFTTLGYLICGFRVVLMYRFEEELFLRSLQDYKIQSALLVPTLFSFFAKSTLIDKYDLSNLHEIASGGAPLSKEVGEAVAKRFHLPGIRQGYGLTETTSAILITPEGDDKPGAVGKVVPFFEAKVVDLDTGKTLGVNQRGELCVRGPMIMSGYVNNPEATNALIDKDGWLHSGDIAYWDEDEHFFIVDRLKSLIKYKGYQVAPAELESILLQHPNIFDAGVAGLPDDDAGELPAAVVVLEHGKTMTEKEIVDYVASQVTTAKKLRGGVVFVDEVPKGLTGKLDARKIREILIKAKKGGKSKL
Retinoic acid receptor RXR-alpha (Homo sapiens), sequence (P19793 whole entry, looked up): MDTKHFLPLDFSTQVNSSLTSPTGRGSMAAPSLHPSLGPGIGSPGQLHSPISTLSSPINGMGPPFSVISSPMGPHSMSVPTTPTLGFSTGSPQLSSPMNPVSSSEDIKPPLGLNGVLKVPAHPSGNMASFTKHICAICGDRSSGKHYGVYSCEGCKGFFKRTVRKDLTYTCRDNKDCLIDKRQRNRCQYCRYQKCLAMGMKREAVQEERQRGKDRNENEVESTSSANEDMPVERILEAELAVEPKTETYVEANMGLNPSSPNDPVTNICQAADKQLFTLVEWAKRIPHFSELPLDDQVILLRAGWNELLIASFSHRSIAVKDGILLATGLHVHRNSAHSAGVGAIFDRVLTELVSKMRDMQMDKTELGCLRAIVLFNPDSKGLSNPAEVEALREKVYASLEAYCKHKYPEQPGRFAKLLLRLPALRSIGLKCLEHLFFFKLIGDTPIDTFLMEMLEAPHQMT
Nuclear receptor subfamily 1 group I member 3 (Homo sapiens), sequence (Q14994 whole entry, looked up): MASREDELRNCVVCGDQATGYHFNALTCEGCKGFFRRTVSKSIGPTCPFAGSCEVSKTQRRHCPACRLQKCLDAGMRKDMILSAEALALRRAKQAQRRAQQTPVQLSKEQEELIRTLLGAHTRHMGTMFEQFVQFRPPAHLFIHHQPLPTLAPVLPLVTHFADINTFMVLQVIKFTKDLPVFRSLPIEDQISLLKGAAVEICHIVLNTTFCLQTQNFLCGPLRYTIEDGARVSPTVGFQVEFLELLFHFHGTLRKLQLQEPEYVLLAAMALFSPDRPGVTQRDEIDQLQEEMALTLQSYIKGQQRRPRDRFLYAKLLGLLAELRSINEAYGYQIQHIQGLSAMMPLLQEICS

Brc1ccc(Br)c(Br)c1
not listed: [11] | [12] | [13] | [14]
inactive: all other assays above

C=CC(C)CCCC(C)(C)O (stereo not drawn)
not listed: [12] | [13] | [14]
inactive: all other assays above

CCCCCC(=O)O
54.5 µM (active) and inactive: [12]
not listed: [7] | [11] | [14]
inactive: all other assays above

Cc1ccc2ncccc2c1
inactive and 13.8 µM (active): [1]
not listed: [14]
inactive: all other assays above

NCCN1CCNCC1
not listed: [12] | [13] | [14]
inactive: all other assays above

C=CC(=O)OCCC(=O)O
not listed: [13] | [14]
inactive: all other assays above

OCc1ccccc1
not listed: [14]
inactive: all other assays above

CSc1ccc(Cl)cc1
not listed: [12] | [13]
inactive: all other assays above

CCCCCCCCCCO
not listed: [11] | [12] | [13] | [14]
inactive: all other assays above

CC(C)OC(=O)COc1ccc(Cl)cc1Cl
active: [7] 35 µM
not listed: [12] | [13] | [14]
inactive: all other assays above

COCCOC(=O)c1ccccc1C(=O)OCCOC
not listed: [12] | [13] | [14]
inactive: all other assays above

CC(CCl)OP(=O)(OC(C)CCl)OC(C)CCl (stereo not drawn)
38.6 µM (active) and inactive: [12]
not listed: [14]
inactive: all other assays above

O=C(O)c1ccc(S(=O)(=O)N(Cl)Cl)cc1
not listed: [12] | [13] | [14]
inactive: all other assays above

O=C(O)c1cc2ccccc2cc1O
active: [7] 35.3 µM and 31.7 µM
not listed: [14]
inactive: all other assays above

Cc1ccc(C(C)C)c(O)c1
not listed: [7] | [14]
inactive: all other assays above

CCCCCCC=O
not listed: [4] | [11] | [12] | [13] | [14]
inactive: all other assays above

CC(=O)CC(C)(C)O
not listed: [7] | [11] | [14]
inactive: all other assays above

NCCCCCCN
not listed: [4] | [11] | [14]
inactive: all other assays above

CC(=O)CCC=C(C)C
not listed: [7] | [11] | [14]
inactive: all other assays above

COC(=O)c1cccnc1
not listed: [4] | [14]
inactive: all other assays above

CC(C)CCCCCCCOC(=O)CCCCC(=O)OCCCCCCCC(C)C
not listed: [4] | [12] | [13] | [14]
inactive: all other assays above

CC(=O)OC1CC(C)OC(C)O1 (stereo not drawn)
not listed: [4]
inactive: all other assays above

CCOCC(=O)O
not listed: [4] | [14]
inactive: all other assays above
